# Data published in PubChem BioAssay (EPA / NIEHS).
# Records with an inconclusive call do not appear. Activity calls are given as the source filed them. How the source made its calls: active means hit-call score of the fitted dose curve at least 0.9, where 1 is the maximum; inconclusive means response in the unintended direction; inactive means score below 0.9.
# Experiments:
# [1] = molecular target: human Beta-secretase (BACE), BACE1 (gene 23621) (UniProt P56817); experiment: NVS_ENZ_hBACE: NovaScreen (NVS) Enzymatic Assay for human Beta-secretase (BACE) (AID 2283140);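 further: hits are inhibitors that reduce fluorescent substrate signal versus DMSO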
# In short: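 Compounds were first tested in duplicate at 25 uM, then actives in concentration series, against recombinant BACE1 from SF9 cells. Enzyme activity was measured by fluorescence intensity 1 hour after dosing, with DMSO as negative control.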
# [2] = molecular target: human Dual Specificity Protein Phosphatase 3 (DUSP3), DUSP3 (gene 1845) (UniProt P51452); experiment: NVS_ENZ_hDUSP3: NovaScreen (NVS) Enzymatic Assay for human Dual Specificity Protein Phosphatase 3 (DUSP3) (AID 2283152);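 further: phosphatase activity of recombinant human DUSP3 on a fluorogenic substrate without cells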
# In short: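 Cell-free assay with recombinant human DUSP3 and fluorogenic substrate, read by fluorescence intensity. Primary screen ran duplicate at 25 uM; actives followed up in concentration series; loss of signal versus DMSO scored.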
# [3] = molecular target: human Casein Kinase 2- alpha 2 beta 2 (CK2a2b2), CSNK2A1 (gene 1457) (UniProt P68400); experiment: NVS_ENZ_hCK2a2b2: NovaScreen (NVS) Enzymatic Assay for human Casein Kinase 2- alpha 2 beta 2 (CK2a2b2) (AID 2283147)
# In short: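 Cell-free recombinant CK2 α2β2 holoenzyme with a fluorescent peptide substrate; product separated by electrophoretic mobility shift and read 1 h after dosing. Single-point screen at 25 uM in duplicate; actives were followed with concentration-response up to 50 uM versus DMSO.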
# [4] = molecular target: human Ephrin type-A Receptor 2 (EphA2), EPHA2 (gene 1969) (UniProt P29317); experiment: NVS_ENZ_hEphA2: NovaScreen (NVS) Enzymatic Assay for human Ephrin type-A Receptor 2 (EphA2) (AID 2283155)
# In short: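 Cell-free recombinant EphA2 kinase with specific substrate, 1 h, fluorescence with electrophoretic mobility-shift separation of substrate and product. Primary screen at 25 uM in duplicate; hits retested in singleton concentration-response up to 50 uM, referenced to DMSO.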
# [5] = molecular target: human Ephrin type-A Receptor 1 (EphA1), EPHA1 (gene 2041) (UniProt P21709); experiment: NVS_ENZ_hEphA1: NovaScreen (NVS) Enzymatic Assay for human Ephrin type-A Receptor 1 (EphA1) (AID 2283158);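 further: activity is signal loss versus DMSO meaning EphA1 kinase inhibition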
# In short: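 Chemicals first tested in duplicate at 25 uM against recombinant EphA1 with a fluorescent substrate; those passing threshold went to singleton dose-response topping at 50 uM. Activity read 1 h later as mobility-shift fluorescence, loss of signal relative to DMSO.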
# [6] = molecular target: Histone deacetylase 3 (Homo sapiens) (UniProt O15379); experiment: NVS_ENZ_hHDAC3: NovaScreen (NVS) Enzymatic Assay for human Histone Deacetylase 3 (HDAC3) (AID 2283163)
# In short: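 Recombinant human HDAC3 with fluorescent substrate, 1 h after dosing; product separated from substrate by electrophoretic mobility shift and read by fluorescence. Primary screen at 25 uM in duplicate; actives (e.g. ≥30% inhibition) retested in concentration-response up to 50 uM.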
# [7] = molecular target: human Esterase Plasma (ES), BCHE (gene 590) (UniProt P06276); experiment: NVS_ENZ_hES: NovaScreen (NVS) Enzymatic Assay for human Esterase Plasma (ES) (AID 2283157)
# In short: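 Chemicals were added to plasma-extracted human enzyme in a cell-free format, and activity was read colorimetrically after 0.25 hour. Activity loss was referenced to DMSO; concentration-response top dose was 50 uM.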
# [8] = molecular target: human Caspase 4 (CASP4), CASP4 (gene 837) (UniProt P49662); experiment: NVS_ENZ_hCASP4: NovaScreen (NVS) Enzymatic Assay for human Caspase 4 (CASP4) (AID 2283143)
# In short: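 The cell-free assay used E. coli-expressed enzyme with a fluorogenic substrate, read 2 h after dosing. Signal loss was scored versus DMSO. Screening was in duplicate at 25 uM, then singleton concentration-response up to 50 uM.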
# [9] = molecular target: human AKT serine/threonine Kinase 2 (AKT2), AKT2 (gene 208) (UniProt P31751); experiment: NVS_ENZ_hAKT2: NovaScreen (NVS) Enzymatic Assay for human AKT serine/threonine Kinase 2 (AKT2) (AID 2283141)
# In short: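 Cell-free fluorescence/electrophoretic mobility shift readout of recombinant human AKT2 activity, 1 h after chemical dosing. Duplicate primary screen at 25 uM, then singleton concentration-response up to 50 uM; loss of signal versus DMSO baseline.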
# [10] = molecular target: human Caspase 8 (CASP8), CASP8 (gene 841) (UniProt Q14790); experiment: NVS_ENZ_hCASP8: NovaScreen (NVS) Enzymatic Assay for human Caspase 8 (CASP8) (AID 2283146)
# In short: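 E. coli-expressed enzyme was used in a cell-free fluorogenic substrate assay read 1 h after dosing. Loss of signal was scored relative to DMSO, and the primary screen was run in duplicate at 25 uM.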
# [11] = molecular target: human Elastase, ELANE (gene 1991) (UniProt P08246); experiment: NVS_ENZ_hElastase: NovaScreen (NVS) Enzymatic Assay for human Elastase (AID 2283153)
# In short: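 Cell-free elastase from human neutrophils, 1.5 h after dosing, activity read by absorbance. Primary screen in duplicate at 25 uM; hits (e.g., 30% inhibition) rerun in singleton concentration-response up to 50 uM, fitted versus DMSO.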
# [12] = molecular target: human Aurora Kinase A - serine/threonine-protein Kinase 6 (AurA), AURKA (gene 6790) (UniProt O14965); experiment: NVS_ENZ_hAurA: NovaScreen (NVS) Enzymatic Assay for human Aurora Kinase A - serine/threonine-protein Kinase 6 (AurA) (AID 2283142)
# In short: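 Cell-free enzymatic assay with human Aurora A, 1 hour after dosing. Fluorescent substrate turnover detected after electrophoretic mobility shift separation of substrate and product. Screened at 25 uM, actives retested in concentration-response up to 50 uM.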
# [13] = molecular target: human Caspase 2 (CASP2), CASP2 (gene 835) (UniProt P42575); experiment: NVS_ENZ_hCASP2: NovaScreen (NVS) Enzymatic Assay for human Caspase 2 (CASP2) (AID 2283135)
# In short: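 E. coli-expressed enzyme in a cell-free protease assay, fluorescence read 1 h after dosing. Compounds at 25 uM in duplicate, with concentration-response up to 50 uM for hits; loss of signal against DMSO baseline.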
# [14] = molecular target: human Casein Kinase 1-delta (CK1D), CSNK1D (gene 1453) (UniProt P48730); experiment: NVS_ENZ_hCK1D: NovaScreen (NVS) Enzymatic Assay for human Casein Kinase 1-delta (CK1D) (AID 2283148)
# In short: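 Recombinant human CK1-delta, cell-free; fluorescent substrate with electrophoretic mobility-shift separation of product, read 1 h after dosing. Single 25 uM duplicate screen, then concentration-response up to 50 uM; loss of signal vs DMSO.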
# [15] = molecular target: human Caspase 5 (CASP5), CASP5 (gene 838) (UniProt P51878); experiment: NVS_ENZ_hCASP5: NovaScreen (NVS) Enzymatic Assay for human Caspase 5 (CASP5) (AID 2283137)
# In short: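 E. coli-derived enzyme, cell-free, 2 h incubation, fluorescence intensity. 25 uM duplicate single-point; hits → concentration series to 50 uM. DMSO baseline, positive/negative controls on every plate.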
# [16] = molecular target: human AKT serine/threonine Kinase 1 (AKT1), AKT1 (gene 207) (UniProt P31749); experiment: NVS_ENZ_hAKT1: NovaScreen (NVS) Enzymatic Assay for human AKT serine/threonine Kinase 1 (AKT1) (AID 2283138)
# In short: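 Recombinant AKT1, specific substrate, cell-free; 1 h; fluorescence intensity/electrophoretic mobility shift. Duplicate single-point 25 uM, then singleton CRC max 50 uM. DMSO = negative control/baseline; signal loss = inhibition.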
# [17] = molecular target: human Fibroblast Growth Factor Receptor 1 (FGFR1), FGFR1 (gene 2260) (UniProt P11362); experiment: NVS_ENZ_hFGFR1: NovaScreen (NVS) Enzymatic Assay for human Fibroblast Growth Factor Receptor 1 (FGFR1) (AID 2283159)
# In short: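 Cell-free recombinant kinase with fluorescent substrate, product separated by electrophoretic mobility shift; read 1 hour after dosing, loss of signal relative to DMSO. Initial screen in duplicate at 25 uM, actives followed in concentration series.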
# [18] = molecular target: human Ephrin type-B Receptor 2 (EphB2), EPHB2 (gene 2048) (UniProt P29323); experiment: NVS_ENZ_hEphB2: NovaScreen (NVS) Enzymatic Assay for human Ephrin type-B Receptor 2 (EphB2) (AID 2283156)
# In short: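 Recombinant kinase with fluorescent substrate, product separated by electrophoretic mobility shift, read 1 h after dosing. Duplicate 25 uM screen, then singleton concentration-response to 50 uM max; loss of signal versus DMSO.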
# [19] = molecular target: Caspase-3 (Homo sapiens) (UniProt P42574); experiment: NVS_ENZ_hCASP3: NovaScreen (NVS) Enzymatic Assay for human Caspase 3 (CASP3) (AID 2283139)
# In short: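 Recombinant human caspase-3 from E. coli with a fluorogenic substrate, read by fluorescence 1 h after dosing. Primary screen in duplicate at 25 uM. Actives (for example ≥30% inhibition) rerun as concentration-response up to 50 uM.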
# [20] = molecular target: human Colony Stimulating Factor 1 Receptor (CSF1R), CSF1R (gene 1436) (UniProt P07333); experiment: NVS_ENZ_hCSF1R: NovaScreen (NVS) Enzymatic Assay for human Colony Stimulating Factor 1 Receptor (CSF1R) (AID 2283150)
# In short: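 Cell-free recombinant human CSF1R kinase with fluorescent substrate, product separated by electrophoretic mobility shift; read 1 h after dosing. Primary screen at 25 uM in duplicate, actives then in concentration-response up to 50 uM, relative to DMSO.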
# Chain of human AKT serine/threonine Kinase 2 (AKT2), AKT2 (gene 208) (P31751 whole entry, looked up): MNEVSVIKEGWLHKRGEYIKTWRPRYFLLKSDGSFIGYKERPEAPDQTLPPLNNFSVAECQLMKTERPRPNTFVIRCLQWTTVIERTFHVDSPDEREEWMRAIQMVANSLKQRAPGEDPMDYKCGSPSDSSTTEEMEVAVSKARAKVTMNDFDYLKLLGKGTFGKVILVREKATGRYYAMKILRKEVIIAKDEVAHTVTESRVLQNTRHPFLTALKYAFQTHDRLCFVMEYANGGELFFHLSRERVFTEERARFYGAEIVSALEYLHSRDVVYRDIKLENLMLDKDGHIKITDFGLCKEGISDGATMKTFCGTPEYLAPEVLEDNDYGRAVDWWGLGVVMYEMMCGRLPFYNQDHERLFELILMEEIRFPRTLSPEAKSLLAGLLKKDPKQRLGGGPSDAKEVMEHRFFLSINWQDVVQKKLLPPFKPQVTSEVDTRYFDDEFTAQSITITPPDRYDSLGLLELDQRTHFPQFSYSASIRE
# Chain of human AKT serine/threonine Kinase 1 (AKT1), AKT1 (gene 207) (P31749 whole entry, looked up): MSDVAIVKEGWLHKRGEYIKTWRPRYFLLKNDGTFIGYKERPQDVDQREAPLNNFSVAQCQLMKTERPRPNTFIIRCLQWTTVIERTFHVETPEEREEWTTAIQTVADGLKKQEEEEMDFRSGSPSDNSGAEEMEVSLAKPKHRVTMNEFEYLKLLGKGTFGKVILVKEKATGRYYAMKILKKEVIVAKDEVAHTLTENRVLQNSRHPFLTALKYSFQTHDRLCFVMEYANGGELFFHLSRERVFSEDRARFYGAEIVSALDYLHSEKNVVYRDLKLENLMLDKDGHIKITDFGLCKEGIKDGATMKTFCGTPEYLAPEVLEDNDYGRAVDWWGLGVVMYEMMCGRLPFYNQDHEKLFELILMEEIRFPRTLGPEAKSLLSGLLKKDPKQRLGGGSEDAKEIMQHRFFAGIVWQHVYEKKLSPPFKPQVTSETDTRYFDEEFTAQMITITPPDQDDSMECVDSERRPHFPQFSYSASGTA
# Chain of human Dual Specificity Protein Phosphatase 3 (DUSP3), DUSP3 (gene 1845) (P51452 whole entry, looked up): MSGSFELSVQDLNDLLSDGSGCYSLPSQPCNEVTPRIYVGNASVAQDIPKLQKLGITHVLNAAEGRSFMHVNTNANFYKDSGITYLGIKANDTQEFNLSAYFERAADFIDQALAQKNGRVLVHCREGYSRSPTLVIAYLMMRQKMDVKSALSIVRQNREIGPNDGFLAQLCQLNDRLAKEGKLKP
# Chain of human Beta-secretase (BACE), BACE1 (gene 23621) (P56817 whole entry, looked up): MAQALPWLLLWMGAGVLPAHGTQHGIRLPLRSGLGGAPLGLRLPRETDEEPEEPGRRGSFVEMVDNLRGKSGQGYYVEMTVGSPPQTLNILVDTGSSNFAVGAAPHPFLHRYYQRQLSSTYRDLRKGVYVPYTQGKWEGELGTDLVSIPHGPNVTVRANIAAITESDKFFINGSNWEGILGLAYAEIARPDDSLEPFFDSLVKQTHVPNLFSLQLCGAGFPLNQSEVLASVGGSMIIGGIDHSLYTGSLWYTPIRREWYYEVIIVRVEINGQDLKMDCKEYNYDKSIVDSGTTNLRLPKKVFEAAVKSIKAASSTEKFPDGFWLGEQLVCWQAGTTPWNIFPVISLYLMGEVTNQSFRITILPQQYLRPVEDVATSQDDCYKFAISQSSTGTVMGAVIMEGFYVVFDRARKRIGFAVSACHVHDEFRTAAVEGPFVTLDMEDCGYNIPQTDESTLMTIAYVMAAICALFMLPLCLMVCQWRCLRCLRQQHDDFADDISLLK
# Chain of human Esterase Plasma (ES), BCHE (gene 590) (P06276 whole entry, looked up): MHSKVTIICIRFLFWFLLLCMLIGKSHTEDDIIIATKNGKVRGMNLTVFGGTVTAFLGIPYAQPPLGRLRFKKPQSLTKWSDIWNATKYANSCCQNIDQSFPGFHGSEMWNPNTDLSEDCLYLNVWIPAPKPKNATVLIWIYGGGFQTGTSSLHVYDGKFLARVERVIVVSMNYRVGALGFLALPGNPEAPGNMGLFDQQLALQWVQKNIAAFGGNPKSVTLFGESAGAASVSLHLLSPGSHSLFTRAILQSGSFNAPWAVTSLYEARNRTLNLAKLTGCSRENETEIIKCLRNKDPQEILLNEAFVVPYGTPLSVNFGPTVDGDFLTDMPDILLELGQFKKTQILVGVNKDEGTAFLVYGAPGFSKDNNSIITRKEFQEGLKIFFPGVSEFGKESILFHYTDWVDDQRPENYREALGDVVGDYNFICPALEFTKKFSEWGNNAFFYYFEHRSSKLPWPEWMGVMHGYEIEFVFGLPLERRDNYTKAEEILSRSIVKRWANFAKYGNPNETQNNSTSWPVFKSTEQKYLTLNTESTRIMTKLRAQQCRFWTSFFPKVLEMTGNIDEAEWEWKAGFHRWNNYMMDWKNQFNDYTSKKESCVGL
# Chain of human Caspase 2 (CASP2), CASP2 (gene 835) (P42575 whole entry, looked up): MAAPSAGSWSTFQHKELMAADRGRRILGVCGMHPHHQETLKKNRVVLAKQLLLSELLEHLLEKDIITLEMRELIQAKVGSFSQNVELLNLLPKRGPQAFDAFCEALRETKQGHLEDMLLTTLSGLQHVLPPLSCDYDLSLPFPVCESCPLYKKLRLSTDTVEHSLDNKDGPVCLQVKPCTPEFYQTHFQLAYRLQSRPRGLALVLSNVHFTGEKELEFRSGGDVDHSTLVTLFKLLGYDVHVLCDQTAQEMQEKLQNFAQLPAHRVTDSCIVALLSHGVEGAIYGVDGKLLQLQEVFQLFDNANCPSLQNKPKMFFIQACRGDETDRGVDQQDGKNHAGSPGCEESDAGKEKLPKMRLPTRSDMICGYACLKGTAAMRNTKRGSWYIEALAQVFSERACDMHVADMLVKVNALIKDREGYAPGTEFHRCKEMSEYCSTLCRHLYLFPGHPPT
# Chain of human Elastase, ELANE (gene 1991) (P08246 whole entry, looked up): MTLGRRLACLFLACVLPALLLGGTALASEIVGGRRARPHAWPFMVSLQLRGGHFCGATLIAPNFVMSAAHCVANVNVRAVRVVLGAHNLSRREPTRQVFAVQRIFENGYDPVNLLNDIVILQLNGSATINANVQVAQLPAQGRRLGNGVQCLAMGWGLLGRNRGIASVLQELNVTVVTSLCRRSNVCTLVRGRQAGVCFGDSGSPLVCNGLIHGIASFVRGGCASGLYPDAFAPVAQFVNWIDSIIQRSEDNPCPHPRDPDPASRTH
# Chain of human Casein Kinase 2- alpha 2 beta 2 (CK2a2b2), CSNK2A1 (gene 1457) (P68400 whole entry, looked up): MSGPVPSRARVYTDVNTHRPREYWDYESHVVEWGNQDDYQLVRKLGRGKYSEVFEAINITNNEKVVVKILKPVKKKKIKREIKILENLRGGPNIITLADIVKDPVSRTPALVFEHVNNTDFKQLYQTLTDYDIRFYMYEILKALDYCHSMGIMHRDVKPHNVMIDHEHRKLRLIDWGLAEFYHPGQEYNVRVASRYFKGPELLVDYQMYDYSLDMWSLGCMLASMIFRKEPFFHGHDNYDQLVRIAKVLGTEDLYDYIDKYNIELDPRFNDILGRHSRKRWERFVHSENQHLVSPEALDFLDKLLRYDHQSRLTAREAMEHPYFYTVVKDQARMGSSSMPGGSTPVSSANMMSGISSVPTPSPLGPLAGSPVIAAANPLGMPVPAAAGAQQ
# Chain of human Caspase 8 (CASP8), CASP8 (gene 841) (Q14790 whole entry, looked up): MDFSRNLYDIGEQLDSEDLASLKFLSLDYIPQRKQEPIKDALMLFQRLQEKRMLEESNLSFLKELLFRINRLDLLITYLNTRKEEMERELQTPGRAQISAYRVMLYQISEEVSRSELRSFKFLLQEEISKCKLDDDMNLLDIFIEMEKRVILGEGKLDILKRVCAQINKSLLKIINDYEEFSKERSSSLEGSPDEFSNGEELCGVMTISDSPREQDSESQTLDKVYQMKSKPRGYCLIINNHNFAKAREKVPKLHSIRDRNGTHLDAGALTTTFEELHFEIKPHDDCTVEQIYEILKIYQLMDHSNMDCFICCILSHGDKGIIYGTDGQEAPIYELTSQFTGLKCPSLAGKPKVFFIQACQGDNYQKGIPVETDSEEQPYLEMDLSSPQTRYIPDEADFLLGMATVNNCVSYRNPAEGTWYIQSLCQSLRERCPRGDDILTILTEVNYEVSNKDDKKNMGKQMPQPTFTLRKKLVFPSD
# Chain of human Caspase 5 (CASP5), CASP5 (gene 838) (P51878 whole entry, looked up): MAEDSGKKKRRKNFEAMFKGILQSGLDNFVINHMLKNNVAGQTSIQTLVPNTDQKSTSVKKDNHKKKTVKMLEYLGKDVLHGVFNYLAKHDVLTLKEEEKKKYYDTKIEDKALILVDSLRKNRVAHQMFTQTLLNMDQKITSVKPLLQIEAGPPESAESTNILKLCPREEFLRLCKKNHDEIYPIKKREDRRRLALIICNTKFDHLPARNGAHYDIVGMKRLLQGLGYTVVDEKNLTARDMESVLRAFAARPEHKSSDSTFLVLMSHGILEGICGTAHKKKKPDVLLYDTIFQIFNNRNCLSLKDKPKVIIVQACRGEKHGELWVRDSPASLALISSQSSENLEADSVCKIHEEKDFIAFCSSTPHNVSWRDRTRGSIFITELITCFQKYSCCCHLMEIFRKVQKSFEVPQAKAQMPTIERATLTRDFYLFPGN
# Chain of Histone deacetylase 3 (Homo sapiens) (O15379 whole entry, looked up): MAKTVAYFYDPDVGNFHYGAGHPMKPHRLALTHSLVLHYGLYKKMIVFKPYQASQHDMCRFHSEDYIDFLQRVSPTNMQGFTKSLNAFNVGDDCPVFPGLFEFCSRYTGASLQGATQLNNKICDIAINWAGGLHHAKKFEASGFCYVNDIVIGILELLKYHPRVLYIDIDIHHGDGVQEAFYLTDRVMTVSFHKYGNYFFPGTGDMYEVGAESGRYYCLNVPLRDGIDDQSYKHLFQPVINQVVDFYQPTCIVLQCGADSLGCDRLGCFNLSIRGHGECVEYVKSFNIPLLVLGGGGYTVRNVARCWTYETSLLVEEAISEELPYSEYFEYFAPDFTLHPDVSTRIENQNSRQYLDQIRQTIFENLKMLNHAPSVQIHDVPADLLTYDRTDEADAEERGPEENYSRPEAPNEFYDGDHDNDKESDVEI
smiles,measurement,setting,value
CC1(C)C(C=C(Cl)Cl)C1C(=O)OC(C#N)c1cccc(Oc2ccccc2)c1 (configuration not stated),outcome,[1],inactive
same,AC50,[2],3.06 µM (active)
Clc1nc(Cl)nc(Nc2ccccc2Cl)n1,AC50,[3],15.8 µM (active)
same,outcome,[4],inactive
same,outcome,[5],inactive
same,outcome,[6],inactive
O=C(O)c1c(Cl)ccc2cc(Cl)cnc12,AC50,[7],8.48 µM (active)
CCCCC(O)(Cn1cncn1)c1ccc(Cl)cc1Cl (configuration not stated),AC50,[8],9.08 µM (active)
CS(=O)(=O)c1cc(C(F)(F)F)ccc1C(=O)c1cnoc1C1CC1,outcome,[9],inactive
Nc1c(Cl)c(F)nc(OCC(=O)O)c1Cl,outcome,[10],inactive
same,AC50,[3],18.8 µM (active)
CCOC(=O)C(C)OC(=O)c1cc(Oc2ccc(C(F)(F)F)cc2Cl)ccc1[N+](=O)[O-] (configuration not stated),outcome,[10],inactive
same,outcome,[2],inactive
same,outcome,[11],inactive
Cn1c(-c2ccccc2)cc(-c2ccccc2)[n+]1C,AC50,[7],4.69 µM (active)
CCCC(=NOCC)C1=C(O)CC(CC(C)SCC)CC1=O (configuration not stated),outcome,[9],inactive
same,outcome,[12],inactive
same,outcome,[2],inactive
CCNC(=O)NC(=O)C(C#N)=NOC,outcome,[13],inactive
CC1(C)CCC(=Cc2ccc(Cl)cc2)C1(O)Cn1cncn1 (configuration not stated),outcome,[7],inactive
COC(=O)c1c(C(F)F)nc(C(F)(F)F)c(C2=NCCS2)c1CC(C)C,AC50,[1],8.78 µM (active)
Cc1c(COC(=O)[C@@H]2[C@H](/C=C(\Cl)C(F)(F)F)C2(C)C)cccc1-c1ccccc1,outcome,[1],inactive
same,outcome,[11],inactive
CC(C)N1C(=O)N(c2ccccc2)CSC1=NC(C)(C)C,outcome,[13],inactive
same,AC50,[2],2.96 µM (active)
CCOP(=S)(OCC)Oc1nc(Cl)n(C(C)C)n1,outcome,[11],inactive
same,AC50,[7],4.75 µM (active)
OC(c1ccc(Cl)cc1)(c1ccc(Cl)cc1)C(Cl)(Cl)Cl,outcome,[11],inactive
COP(=O)(OC)O/C(C)=C/C(=O)N(C)C,AC50,[7],17.4 µM (active)
CN/C(=N\[N+](=O)[O-])NCc1cnc(Cl)s1,outcome,[13],inactive
same,outcome,[14],inactive
Nc1c(Cl)c(Cl)nc(C(=O)O)c1Cl,outcome,[15],inactive
same,outcome,[16],inactive
same,outcome,[9],inactive
CCCCOCN(C(=O)CCl)c1c(CC)cccc1CC,AC50,[1],9.39 µM (active)
O=C1C2CC=CCC2C(=O)N1SC(Cl)(Cl)Cl (configuration not stated),outcome,[13],inactive
same,outcome,[17],inactive
same,AC50,[6],7.99 µM (active)
N#Cc1c(Cl)cccc1Cl,outcome,[16],inactive
COC(=O)N(C(=O)N1CO[C@@]2(C(=O)OC)Cc3cc(Cl)ccc3C2=N1)c1ccc(OC(F)(F)F)cc1,outcome,[1],inactive
same,outcome,[2],inactive
same,outcome,[18],inactive
O=c1n(Cl)c(=O)n(Cl)c(=O)n1Cl,outcome,[15],inactive
same,outcome,[16],inactive
same,outcome,[9],inactive
same,outcome,[11],inactive
CCSC(=O)N1CCCCCC1,outcome,[10],inactive
CS(=O)(=O)c1ccc(C(=O)C2C(=O)CCCC2=O)c([N+](=O)[O-])c1,AC50,[3],8.29 µM (active)
N#Cc1c[nH]cc1-c1cccc2c1OC(F)(F)O2,outcome,[5],inactive
CCOc1nc(F)cc2nc(S(=O)(=O)Nc3c(Cl)cccc3Cl)nn12,outcome,[16],inactive
CCOP(=O)(OCC)Oc1nc(Cl)c(Cl)cc1Cl,AC50,[11],14.4 µM (active)
same,AC50,[7],0.00463 µM (active)
CCOc1cc(C(C)(C)C)ccc1C1COC(c2c(F)cccc2F)=N1 (configuration not stated),AC50,[11],40.9 µM (active)
CCOc1nc(C(Cl)(Cl)Cl)ns1,outcome,[19],inactive
CC1(C)C(C(=O)OC(C#N)c2cccc(Oc3ccccc3)c2)C1(C)C (configuration not stated),AC50,[1],2.8 µM (active)
same,outcome,[11],inactive
CC(C)=CC1C(C(=O)OCc2coc(Cc3ccccc3)c2)C1(C)C (configuration not stated),AC50,[1],40.5 µM (active)
same,AC50,[11],33.6 µM (active)
CC(C)NC(=O)N1CC(=O)N(c2cc(Cl)cc(Cl)c2)C1=O,outcome,[4],inactive
CCN(CC)C(=O)C(C)Oc1cccc2ccccc12 (configuration not stated),outcome,[20],inactive
same,AC50,[7],16.7 µM (active)
Cc1nc(N(C)C)nc(OC(=O)N(C)C)c1C,AC50,[7],16.9 µM (active)
